LGR2 antag: inhibitors of bursicon-induced LGR2 CRE-luciferase signal, primary screen, cell-based, HEK293, CRE-luciferase reporter, bursicon stimulation. inhibition, % at 9.99 µM. AID 720647, 2013. 380,000 compounds, 0.35% hits. bursicon-stimulated, 4 h. Drosophila bursicon receptor LGR2 (rickets);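 active means drop in luminescence signal, shown as inhibition above about 50% in the replicate tests, limit read from the data, passing the limit was not always enough; inconclusive means probably only some replicates passing the limit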;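 further: agonist challenge used bursicon conditioned medium at about half maximal strength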
KKLEB cytotox: cytotoxicity in KKLEB CF airway cells, primary screen, cytotoxicity control for CF NF-kB inhibitor project, cell-based, uHTS, fluorescence assay plates; activity change (cytotoxicity), % at 5 µM; 360,000 compounds, 0.36% hits; KKLEB CF airway cells viability, ATPlite luminescence, overnight; stronger effect = lower value; cells stimulated with P. aeruginosa culture filtrate; AID 602141, 2011;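 active means corrected activity change at or below -50% at 5 µM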
HSP90 inh: HSP90 inhibitors, primary screen, cell lysate, luminescence; Heat shock protein HSP 90 (rabbit reticulocyte lysate; luciferase refolding); Rabbit reticulocyte lysate, luciferase refolding luminescence, 3 h; inhibition, % at 5.6 µM; 290,000 compounds, 0.91% hits;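 active means inhibition above the screen-wide mean plus 3 SD, computed separately per campaign, cut at about 16% in these data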;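 further: inhibitors lower the luminescence because luciferase stays unfolded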
Peg3 prom inh: Peg3 promoter-driven luciferase inhibitors, primary screen, cell-based, HeLa, luciferase luminescence | inhibition, % at 20 µM | 360,000 compounds, 1.7% hits | HeLa PEG-Prom luciferase reporter, overnight;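 active means inhibition of at least 50% at 20 µM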
Mdm2-MdmX inh: inhibitors of human Mdm2-MdmX association, primary screen, cell-based, luminescence, split luciferase, SaOS-2, uHTS; AID 485346, 2010; SaOS-2 split-luciferase Mdm2/MdmX complementation; Protein Mdm4 (Homo sapiens) + E3 ubiquitin-protein ligase Mdm2 (Homo sapiens), …; 330,000 compounds, 3% hits; inhibition, % at 8 µM;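 active means inhibition of at least 50% at 8 µM in the primary screen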
Target sequence (O15151 whole entry, looked up): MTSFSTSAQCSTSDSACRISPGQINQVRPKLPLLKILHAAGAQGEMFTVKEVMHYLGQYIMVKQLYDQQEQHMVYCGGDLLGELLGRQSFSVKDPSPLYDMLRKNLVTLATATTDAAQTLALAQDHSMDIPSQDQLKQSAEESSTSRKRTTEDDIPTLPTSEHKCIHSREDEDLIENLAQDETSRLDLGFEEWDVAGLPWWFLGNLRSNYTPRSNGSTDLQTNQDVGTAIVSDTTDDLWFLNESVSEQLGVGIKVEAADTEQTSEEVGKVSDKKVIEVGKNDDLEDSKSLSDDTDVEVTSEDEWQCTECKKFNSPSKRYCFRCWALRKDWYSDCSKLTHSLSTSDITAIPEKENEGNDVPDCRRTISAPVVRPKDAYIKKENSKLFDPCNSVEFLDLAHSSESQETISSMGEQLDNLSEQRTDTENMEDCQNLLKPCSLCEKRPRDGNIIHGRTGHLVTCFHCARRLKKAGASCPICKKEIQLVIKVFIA
Target sequence (Q00987 whole entry, looked up): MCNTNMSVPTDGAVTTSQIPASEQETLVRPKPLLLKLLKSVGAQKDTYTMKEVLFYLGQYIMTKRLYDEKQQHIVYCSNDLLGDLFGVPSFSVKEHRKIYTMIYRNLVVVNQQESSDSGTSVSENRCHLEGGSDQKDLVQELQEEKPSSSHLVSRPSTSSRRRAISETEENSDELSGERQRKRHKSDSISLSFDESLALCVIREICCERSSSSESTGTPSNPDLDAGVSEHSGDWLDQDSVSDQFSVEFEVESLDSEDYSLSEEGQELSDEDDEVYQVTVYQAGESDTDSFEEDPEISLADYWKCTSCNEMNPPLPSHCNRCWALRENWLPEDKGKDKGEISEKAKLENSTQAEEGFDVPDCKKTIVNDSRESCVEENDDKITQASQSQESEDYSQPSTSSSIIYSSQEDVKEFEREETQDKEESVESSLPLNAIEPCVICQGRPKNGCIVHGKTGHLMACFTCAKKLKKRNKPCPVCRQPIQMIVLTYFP
CF NFkB block: inhibitors of PAF-induced NF-kB signaling, primary screen, cell-based, GFP fluorescence, uHTS | KKLEB NF-kB-GFP reporter, GFP fluorescence overnight | 360,000 compounds, 0.86% hits | inhibition, % at 5 µM;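 active means at least 50% inhibition at 5 µM, scaled per plate between neutral and stimulator controls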;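 further: PAF is a Pseudomonas aeruginosa culture filtrate used as stimulus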
HSP90 inh confirm: HSP90 inhibitors, confirmation, cell lysate, luminescence | shares compounds with HSP90 inh | rabbit reticulocyte lysate, luciferase refolding luminescence, 3 h | inhibition, % at 5.9 µM | 2,300 compounds, 64% hits | AID 1846, 2009; in the data active means inhibition above about 18%
luciferase ctr: firefly luciferase inhibitors, HSP90 counter-screen, confirmation, artefact control for HSP90 inhibitor project, biochemical, luminescence, triplicate | 2,300 compounds, 48% hits | purified native firefly luciferase | inhibition, % at 5.9 µM | shares compounds with HSP90 inh;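 active means inhibition above the mean inhibition of all tested sample wells plus 3 SD, cut at about 10% in these data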
Each line names hits and unclear results; the compound was inactive in the other large screens (follow-up assays come after a bar, where shown). Sampled rows, rich in hits. Any-hit rate of the full collection: about 3.6%.

C/C=C/c1ccc2c(c1)O[C@H](CN(C)C(=O)C1CCCCC1)[C@@H](C)CN([C@H](C)CO)S2(=O)=O	none (no result: KKLEB cytotox, HSP90 inh, Peg3 prom inh, Mdm2-MdmX inh, CF NFkB block)
COc1cccc(C(=O)Nc2nc3ccccc3[nH]2)c1	HSP90 inh 27 (no result: LGR2 antag) | HSP90 inh confirm 67 | luciferase ctr 56
O=C(C[C@H]1CC[C@H]2[C@@H](COC[C@@H](O)CN2C(=O)Nc2ccccc2)O1)NC1Cc2ccccc2C1	none (no result: KKLEB cytotox, HSP90 inh, Peg3 prom inh, Mdm2-MdmX inh, CF NFkB block)
O=C(Nc1nc2ccccc2s1)c1ccc([N+](=O)[O-])o1	none
Oc1ccc(-c2nc3ccccc3s2)cc1	none
O=C(O)c1cccc(-c2nnn(Cc3ccccc3)n2)c1	HSP90 inh 28.7 (no result: LGR2 antag) | HSP90 inh confirm 35.1 | luciferase ctr 40.7
COc1ccc(C(=O)Nc2ccccc2C(=O)N/N=C/c2ccncc2)cc1OC	LGR2 antag inconclusive, KKLEB cytotox -60.4, HSP90 inh 28.9 | HSP90 inh confirm 60.8 | luciferase ctr 19.1
COc1ccc(C(=O)Nc2ccc3ccccc3c2)cc1	LGR2 antag 73.7, HSP90 inh 33.8 | HSP90 inh confirm 62.7 | luciferase ctr 53.1
O=c1[nH]c(N/N=C/c2ccccc2Br)nnc1-c1ccccc1	none
Nc1ccc(-c2nc3ccc(N)cc3s2)cc1	LGR2 antag 53, HSP90 inh 54 | HSP90 inh confirm 69 | luciferase ctr 61
O=C(CCCN1C(=O)/C(=C/c2ccccc2Cl)SC1=S)NNC(=O)c1ccncc1	none
C[C@@H]1CN([C@@H](C)CO)C(=O)c2cccc(NS(=O)(=O)c3cn(C)cn3)c2O[C@H]1CN(C)Cc1ccccc1	none (no result: KKLEB cytotox, HSP90 inh, Peg3 prom inh, Mdm2-MdmX inh, CF NFkB block)
O=C(Oc1cccc(OC(=O)c2ccco2)c1)c1ccco1	none
Cc1ccc(N2Cc3ccccc3C2=O)cc1	HSP90 inh 31 | HSP90 inh confirm 37 | luciferase ctr 28
COc1ccc(-c2c([C@H]3[C@@H]4C=CCC[C@@]4(C)C(=O)N3Cc3ccccc3)ccc3ccccc23)cc1OC	none (no result: HSP90 inh)
C[C@H]1CN([C@@H](C)CO)S(=O)(=O)c2ccc(C#Cc3ccccc3)cc2O[C@@H]1CN(C)S(=O)(=O)c1cn(C)cn1	none (no result: KKLEB cytotox, HSP90 inh, Peg3 prom inh, Mdm2-MdmX inh, CF NFkB block)
CC(C)(C)c1ccc(C(=O)Nc2nnc(SCC(=O)NCC3CCCO3)s2)cc1 (configuration not stated)	KKLEB cytotox -62, HSP90 inh 36 | HSP90 inh confirm 54 | luciferase ctr 45
Cc1ccc(/C=C/c2nc3ccccc3s2)s1	HSP90 inh 46 (no result: LGR2 antag) | HSP90 inh confirm 80 | luciferase ctr 74
CCN1CCN(C(c2ccccn2)c2c(NC(=O)c3ccccc3)sc(C)c2C)CC1 (configuration not stated)	HSP90 inh 33 (no result: LGR2 antag) | HSP90 inh confirm inactive | luciferase ctr inactive
Cc1noc(C)c1NC(=O)N(C)C[C@@H]1Oc2ccc(NC(=O)C3CCCCC3)cc2C(=O)N([C@H](C)CO)C[C@H]1C	none (no result: KKLEB cytotox, HSP90 inh, Peg3 prom inh, Mdm2-MdmX inh, CF NFkB block)
CCc1sc(C(=O)Nc2nc(C)cs2)cc1C	HSP90 inh 21 | HSP90 inh confirm 34 | luciferase ctr 20
CCCCCCCCCC(=O)OCC(O)CO (configuration not stated)	none (no result: LGR2 antag)
C[C@H]1CN([C@@H](C)CO)C(=O)c2cccc(NC(=O)C3CCOCC3)c2O[C@H]1CN(C)C(=O)Nc1ccc(C(F)(F)F)cc1	none (no result: KKLEB cytotox, HSP90 inh, Peg3 prom inh, Mdm2-MdmX inh, CF NFkB block)
O=C1CCCc2nc3c(cc21)C(O)Oc1c-3ccc2ccccc12 (configuration not stated)	HSP90 inh 31 | HSP90 inh confirm 38 | luciferase ctr inactive
O=C(c1cccc(N2CCCC2=O)c1)N1CCN(c2ccc(F)cc2)CC1	none
COc1ccc(C(=O)Nc2ccccc2C(=O)NCc2cccnc2)cc1OC	none
Cc1ccc(OCc2nc(-c3ccccn3)no2)c(Br)c1	HSP90 inh 40 (no result: LGR2 antag) | HSP90 inh confirm 65 | luciferase ctr 61
COc1ccc(OCC(=O)NNC(=O)c2ccccn2)cc1	none (no result: LGR2 antag)
COc1ccc(-c2nc3c(n2O)CCc2c-3no[n+]2[O-])cc1	HSP90 inh 36.6 | HSP90 inh confirm inactive | luciferase ctr inactive
CN(C)c1ccc(C(=O)Nc2nc3c(s2)CCCC3)cc1	LGR2 antag inconclusive, HSP90 inh 27 | HSP90 inh confirm 59 | luciferase ctr 58
C[C@@H]1CN([C@H](C)CO)C(=O)c2cc(NC(=O)Nc3cccc4ccccc34)ccc2O[C@@H](C)CCCCO[C@H]1CN(C)S(=O)(=O)c1ccc(F)cc1	none (no result: KKLEB cytotox, HSP90 inh, Peg3 prom inh, Mdm2-MdmX inh, CF NFkB block)
O=C(C[C@H]1C[C@@H]2c3cc(NS(=O)(=O)c4ccc(F)cc4)ccc3O[C@@H]2[C@H](CO)O1)NCCc1ccccc1	none (no result: KKLEB cytotox, HSP90 inh, Peg3 prom inh, Mdm2-MdmX inh, CF NFkB block)
COc1cc(C2c3cc4c(cc3OC(NNC(N)=S)C2C)OCO4)cc(OC)c1OC (configuration not stated)	none (no result: HSP90 inh, Mdm2-MdmX inh)
COc1ccc(S(=O)(=O)Nc2ccc3c(c2)C(=O)N([C@@H](C)CO)C[C@H](C)[C@@H](CN(C)S(=O)(=O)c2ccc(C)cc2)O3)cc1	none (no result: KKLEB cytotox, HSP90 inh, Peg3 prom inh, Mdm2-MdmX inh, CF NFkB block)
C[C@@H](O)C#Cc1cnc2c(c1)C(=O)N([C@@H](C)CO)C[C@H](C)[C@@H](CN(C)C(=O)c1ccccc1)O2	none (no result: KKLEB cytotox, HSP90 inh, Peg3 prom inh, Mdm2-MdmX inh, CF NFkB block)
Cc1ccc(C(C)NC(=O)Cc2cccs2)c(C)c1 (configuration not stated)	HSP90 inh 30 | HSP90 inh confirm inactive | luciferase ctr inactive
COc1ccccc1C(=O)NNC(=O)c1ccc2ccccc2c1	HSP90 inh 18.0 | HSP90 inh confirm inactive | luciferase ctr inactive
O=C(Nc1nc2ccccc2[nH]1)NC1CCCCC1	HSP90 inh 23 | HSP90 inh confirm 24 | luciferase ctr inactive
O=C(N/N=C/c1cc(O)ccc1Br)c1cccnc1	HSP90 inh 36.9 | HSP90 inh confirm inactive | luciferase ctr inactive
COc1ccc(CCN(/C=C2\Sc3ccccc3C2=O)C(C)=O)cc1OC	HSP90 inh 25 (no result: LGR2 antag) | HSP90 inh confirm inactive | luciferase ctr inactive
CC1CN(C(=O)COC(=O)c2ccc(C#N)cc2)CC(C)O1 (configuration not stated)	HSP90 inh 47.8 | HSP90 inh confirm inactive | luciferase ctr inactive
CCC(=O)N1[C@@H]2c3ccc(C4=CCCC4)c(=O)n3C[C@@H]2[C@@H](CO)[C@@H]1C(=O)NC1CCC1	none (no result: KKLEB cytotox, HSP90 inh, Peg3 prom inh, Mdm2-MdmX inh, CF NFkB block)
CC(C)NC(=O)N[C@@H]1C=C[C@@H](CC(=O)O)O[C@@H]1CO	none (no result: KKLEB cytotox, HSP90 inh, Peg3 prom inh, Mdm2-MdmX inh, CF NFkB block)
O=C(N[C@@H](Cc1c[nH]c2ccccc12)C(=O)O)C1CCN(S(=O)(=O)c2cccs2)CC1	HSP90 inh 20 | HSP90 inh confirm inactive | luciferase ctr inactive
O=c1c2sc(-c3ccccc3)cc2nc2n1CCC2	HSP90 inh 24.2 (no result: LGR2 antag) | HSP90 inh confirm 48.4 | luciferase ctr 32.1
CCOC(=O)N1CCC(N2C(=O)c3ccccc3C2Nc2ccc3c(C)cc(=O)oc3c2)CC1 (configuration not stated)	HSP90 inh 18.2 | HSP90 inh confirm inactive | luciferase ctr inactive
CC(C)(C)c1ccc(C(=O)c2c[nH]c(C(=O)O)c2)cc1	HSP90 inh 53 | HSP90 inh confirm 63 | luciferase ctr inactive
